Test results as given in the supplement of paper PMC8728848.
This is one part of a sample in which the strongest signals are shown more often than they occur.

Columns and labels:
Assay in all cases: glycan array binding signal (z-score within array); higher = stronger binding
Details in all cases: glycan notation: IUPAC condensed, linker removed
[1] = target: Fuc(a1-2)Gal(b1-3)GalNAc(b1-3)Gal
Summary of the method: (§1)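 Negative Z-scores can be read as non-binding. The Z-score is calculated within each array and then averaged across arrays of one protein sequence at different concentrations or buffers and across linkers. Arrays, 3228 in all, were curated from the Consortium for Functional Glycomics database and kept only where the protein sequence was available.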

[2] = target: Fuc(a1-2)Gal(b1-3)[Fuc(a1-4)]GlcNAc
Summary of the method: as §1

[3] = target: Fuc(a1-2)Gal(b1-3)[Fuc(a1-4)]GlcNAc(b1-3)[Gal(b1-4)GlcNAc(b1-6)]Gal(b1-4)Glc
Summary of the method: as §1

[4] = target: Fuc(a1-2)Gal(b1-4)GlcNAc(b1-3)Gal(b1-4)GlcNAc(b1-2)Man(a1-3)[Fuc(a1-2)Gal(b1-4)GlcNAc(b1-3)Gal(b1-4)GlcNAc(b1-2)Man(a1-6)]Man(b1-4)GlcNAc(b1-4)GlcNAc
Summary of the method: as §1

[5] = target: Fuc(a1-2)Gal(b1-4)[Fuc(a1-3)]GlcNAc(b1-3)Gal(b1-4)[Fuc(a1-3)]GlcNAc
Summary of the method: as §1

[6] = target: Fuc(a1-2)[Gal(a1-3)]Gal(b1-4)GlcNAc(b1-2)Man(a1-3)[Fuc(a1-2)[Gal(a1-3)]Gal(b1-4)GlcNAc(b1-2)Man(a1-6)]Man(b1-4)GlcNAc(b1-4)GlcNAc
Summary of the method: as §1

[7] = target: Fuc(a1-2)[Gal(a1-3)]Gal(b1-4)GlcNAc(b1-3)GalNAc
Summary of the method: as §1

[8] = target: Fuc(a1-2)[GalNAc(a1-3)]Gal(b1-3)GlcNAc(b1-6)GalNAc
Summary of the method: as §1

[9] = target: Fuc(a1-2)[GalNAc(a1-3)]Gal(b1-4)GlcNAc(b1-2)Man(a1-3)[Fuc(a1-2)[GalNAc(a1-3)]Gal(b1-4)GlcNAc(b1-2)Man(a1-6)]Man(b1-4)GlcNAc(b1-4)GlcNAc
Summary of the method: as §1

[10] = target: Fuc(a1-2)[GalNAc(a1-3)]Gal(b1-4)GlcNAc(b1-3)Gal(b1-4)GlcNAc(b1-3)Gal(b1-4)GlcNAc
Summary of the method: as §1

[11] = target: Fuc(a1-2)[GalNAc(b1-3)]Gal
Summary of the method: as §1

[12] = target: Fuc(a1-3)[GalNAc(b1-4)]GlcNAc
Summary of the method: as §1

[13] = target: Gal(a1-3)Gal(b1-4)GlcNAc(b1-2)Man
Summary of the method: as §1

[14] = target: Gal(a1-3)Gal(b1-4)GlcNAc(b1-2)Man(a1-3)[Gal(a1-3)Gal(b1-4)GlcNAc(b1-2)Man(a1-6)]Man(b1-4)GlcNAc(b1-4)GlcNAc
Summary of the method: as §1

[15] = target: Gal(a1-3)[Gal(a1-4)]Gal(b1-4)GlcNAc
Summary of the method: as §1

Gal(a1-4)Gal(b1-4)Glc = target: Gal(a1-4)Gal(b1-4)Glc
Summary of the method: as §1

[16] = target: Gal(b1-3)[Fuc(a1-4)]GlcNAc(b1-2)Man
Summary of the method: as §1

[17] = target: Gal(b1-3)[Fuc(a1-4)]GlcNAc(b1-3)Gal(b1-3)[Fuc(a1-4)]GlcNAc
Summary of the method: as §1

[18] = target: Gal(b1-4)GalNAc(a1-3)[Fuc(a1-2)]Gal(b1-4)GlcNAc
Summary of the method: as §1

Gal(b1-4)GlcNAc(b1-2)Man = target: Gal(b1-4)GlcNAc(b1-2)Man
Summary of the method: as §1

[19] = target: Gal(b1-4)GlcNAc(b1-6)GalNAc
Summary of the method: as §1

Gal(b1-6)Gal = target: Gal(b1-6)Gal
Summary of the method: as §1

Gal3S(b1-3)GalNAc = target: Gal3S(b1-3)GalNAc
Summary of the method: as §1

Gal3S(b1-4)GlcNAc = target: Gal3S(b1-4)GlcNAc
Summary of the method: as §1

[20] = target: Gal3S(b1-4)[Fuc(a1-3)]Glc6S
Summary of the method: as §1

[21] = target: Gal3S(b1-4)[Fuc(a1-3)]GlcNAc
Summary of the method: as §1

Gal4S6S(b1-4)GlcNAc = target: Gal4S6S(b1-4)GlcNAc
Summary of the method: as §1

[22] = target: GalNAc(b1-4)GlcNAc(b1-2)Man
Summary of the method: as §1

GalNAc(b1-4)GlcNAc6S = target: GalNAc(b1-4)GlcNAc6S
Summary of the method: as §1

[23] = target: GlcNAc(b1-2)Man(a1-3)[GlcNAc(b1-4)][GlcNAc(b1-2)Man(a1-6)]Man(b1-4)GlcNAc(b1-4)[Fuc(a1-6)]GlcNAc
Summary of the method: as §1

GlcNAc(b1-3)Fuc = target: GlcNAc(b1-3)Fuc
Summary of the method: as §1

[24] = target: GlcNAc(b1-3)Gal(b1-4)GlcNAc(b1-2)[GlcNAc(b1-3)Gal(b1-4)GlcNAc(b1-6)]Man(a1-6)[GlcNAc(b1-3)Gal(b1-4)GlcNAc(b1-2)Man(a1-3)]Man(b1-4)GlcNAc(b1-4)GlcNAc
Summary of the method: as §1

[25] = target: GlcNAc(b1-3)[GlcNAc(b1-4)][GlcNAc(b1-6)]GlcNAc
Summary of the method: as §1

[26] = target: GlcNAc(b1-4)GlcNAc(b1-4)GlcNAc
Summary of the method: as §1

[27] = target: GlcNAc(b1-6)Gal(b1-4)GlcNAc
Summary of the method: as §1

[28] = target: Man(a1-3)[Man(a1-6)]Man(b1-4)GlcNAc(b1-4)GlcNAc
Summary of the method: as §1

[29] = target: Neu5Ac(a2-3)Gal(b1-3)GalNAc(b1-4)[Neu5Ac(a2-8)Neu5Ac(a2-3)]Gal(b1-4)Glc
Summary of the method: as §1

[30] = target: Neu5Ac(a2-3)Gal(b1-3)GlcNAc
Summary of the method: as §1

[31] = target: Neu5Ac(a2-3)Gal(b1-3)GlcNAc(b1-4)Gal(b1-4)Glc
Summary of the method: as §1

[32] = target: Neu5Ac(a2-3)Gal(b1-3)[Fuc(a1-4)]GlcNAc(b1-3)Gal(b1-3)[Fuc(a1-4)]GlcNAc
Summary of the method: as §1

[33] = target: Neu5Ac(a2-3)Gal(b1-3)[Fuc(a1-4)]GlcNAc(b1-3)Gal(b1-4)[Fuc(a1-3)]GlcNAc
Summary of the method: as §1

[34] = target: Neu5Ac(a2-3)Gal(b1-4)[Fuc(a1-3)]GlcNAc(b1-3)GalNAc
Summary of the method: as §1

[35] = target: Neu5Ac(a2-3)Gal(b1-4)[Fuc(a1-3)]GlcNAc(b1-6)[Gal(b1-3)]GalNAc
Summary of the method: as §1

[36] = target: Neu5Ac(a2-6)Gal(b1-4)GlcNAc(b1-3)Gal(b1-4)[Fuc(a1-3)]GlcNAc(b1-3)Gal(b1-4)[Fuc(a1-3)]GlcNAc
Summary of the method: as §1

[37] = target: Neu5Ac(a2-6)Gal(b1-4)GlcNAc(b1-6)[Gal(b1-3)]GalNAc
Summary of the method: as §1

[38] = target: Neu5Gc(a2-3)Gal(b1-3)GlcNAc
Summary of the method: as §1

Neu5Gc(a2-3)Gal(b1-4)Glc = target: Neu5Gc(a2-3)Gal(b1-4)Glc
Summary of the method: as §1

B1: Blon0732mut (Bifidobacterium longum) (protein)
chain: MPTSEHKADDATRHLTLIPAPVTLEYTHGTALIGPLVTIEDADQSWETLPIEQLSDELRHRYGVTVLRRRTHGTVISLGLDSRLAHDEYTLDVSESEGIRVRGGGESGLRYGLQTLRQIIGQTSRAIPCLHIQDKPAFAVRAYSLDVTRGRVPTMEFLTWFVDQLALYKYNQFQLYVEHAFAFVELSEAWRGTDPLTAADITYLDEYCARRGIELVPSLATFGHMYMNLRTREHRGLGEFPEDADRPFSFIERMEHHTLNAADPKAHDFASRLIEEYAPLFRSKSFNIGGNETFDLGRGRSAQDAPEAGRDELYAGFVRDLCETLARHGRQPMLWADIALESPRTMDLLPGDITMLNWMYEPQIDESKIQTIATQGRRQFVCPAVRAWSRFFPDYAGAWLNTYHMALAGTKYDAEGMVVTDWGDYGHVNDPRLSVPGLCYGAQNAWNPIEIDAHEMNRRISALVYGDESGRIMDCLARIDSDGVSFPWDLAVQVLELEYGSGTGALNMDVAACMERSSGGKLTLDRTLGCDDARRRMLQWNRERIERRRDCDQVLRDCGDAFAGLDKGGLTAEFLSVMLDGQRLFNELGEELLALADGKDVGSGANRLAADLELWFERYRAQWLSVGRHAELARIAHVVWSLADILRRGAL
- glycan array binding signal (z-score) [1]: -1.26
- glycan array binding signal (z-score) [2]: 0.087
- glycan array binding signal (z-score) [3]: -0.87
- glycan array binding signal (z-score) [4]: -0.325
- glycan array binding signal (z-score) [5]: 0.489
- glycan array binding signal (z-score) [6]: -0.864
- glycan array binding signal (z-score) [7]: -0.533
- glycan array binding signal (z-score) [8]: -0.809
- glycan array binding signal (z-score) [9]: 0.397
- glycan array binding signal (z-score) [10]: 0.035
- glycan array binding signal (z-score) [11]: 0.44
- glycan array binding signal (z-score) [12]: 1.89
- glycan array binding signal (z-score) [13]: -0.505
- glycan array binding signal (z-score) [14]: 0.086
- glycan array binding signal (z-score) [15]: 5.9
- glycan array binding signal (z-score) (Gal(a1-4)Gal(b1-4)Glc): 2.6
- glycan array binding signal (z-score) [16]: -0.411
- glycan array binding signal (z-score) [17]: -0.751
- glycan array binding signal (z-score) [18]: 0.345
- glycan array binding signal (z-score) (Gal(b1-4)GlcNAc(b1-2)Man): 1.31
- glycan array binding signal (z-score) [19]: 0.168
- glycan array binding signal (z-score) (Gal(b1-6)Gal): -0.313
- glycan array binding signal (z-score) (Gal3S(b1-3)GalNAc): 1.16
- glycan array binding signal (z-score) (Gal3S(b1-4)GlcNAc): -0.019
- glycan array binding signal (z-score) [20]: 4.3
- glycan array binding signal (z-score) [21]: 3.42
- glycan array binding signal (z-score) (Gal4S6S(b1-4)GlcNAc): 2.26
- glycan array binding signal (z-score) [22]: 0.028
- glycan array binding signal (z-score) (GalNAc(b1-4)GlcNAc6S): -0.46
- glycan array binding signal (z-score) [23]: -0.15
- glycan array binding signal (z-score) (GlcNAc(b1-3)Fuc): -1.38
- glycan array binding signal (z-score) [24]: 3.03
- glycan array binding signal (z-score) [25]: 5.26
- glycan array binding signal (z-score) [26]: -0.223
- glycan array binding signal (z-score) [27]: 0.074
- glycan array binding signal (z-score) [28]: -0.261
- glycan array binding signal (z-score) [29]: 3.81
- glycan array binding signal (z-score) [30]: -0.428
- glycan array binding signal (z-score) [31]: 0.176
- glycan array binding signal (z-score) [32]: -0.898
- glycan array binding signal (z-score) [33]: -0.002
- glycan array binding signal (z-score) [34]: 2.5
- glycan array binding signal (z-score) [35]: 0.262
- glycan array binding signal (z-score) [36]: 2.6
- glycan array binding signal (z-score) [37]: 0.982
- glycan array binding signal (z-score) [38]: -0.667
- glycan array binding signal (z-score) (Neu5Gc(a2-3)Gal(b1-4)Glc): 2.58
